According to ChEMBL document CHEMBL3988442, “University of Dundee, Small-Polar-MMV Screening Library” (2021):
For some assays here: Measured potencies and affinities stand elsewhere.

Experiments:
Set-up in all cases: scale not given: direction of the effect not stated beside the values
[1] = target: Protein translocase subunit SecA (Escherichia coli (strain K12)) (UniProt P10408); test: Assay to Identify E. coli SecA ATPase Inhibitors; assay type: functional; settings: 30 µM
[2] = target: T1, Ubiquitin-activating enzyme e1, putative (Leishmania donovani (strain BPK282A1)) (UniProt E9BSI1); test: Leishmania donovani Ubiquitin Activating Enzyme (LdE1); assay type: functional; settings: 30 µM
T1 sequence (whole entry): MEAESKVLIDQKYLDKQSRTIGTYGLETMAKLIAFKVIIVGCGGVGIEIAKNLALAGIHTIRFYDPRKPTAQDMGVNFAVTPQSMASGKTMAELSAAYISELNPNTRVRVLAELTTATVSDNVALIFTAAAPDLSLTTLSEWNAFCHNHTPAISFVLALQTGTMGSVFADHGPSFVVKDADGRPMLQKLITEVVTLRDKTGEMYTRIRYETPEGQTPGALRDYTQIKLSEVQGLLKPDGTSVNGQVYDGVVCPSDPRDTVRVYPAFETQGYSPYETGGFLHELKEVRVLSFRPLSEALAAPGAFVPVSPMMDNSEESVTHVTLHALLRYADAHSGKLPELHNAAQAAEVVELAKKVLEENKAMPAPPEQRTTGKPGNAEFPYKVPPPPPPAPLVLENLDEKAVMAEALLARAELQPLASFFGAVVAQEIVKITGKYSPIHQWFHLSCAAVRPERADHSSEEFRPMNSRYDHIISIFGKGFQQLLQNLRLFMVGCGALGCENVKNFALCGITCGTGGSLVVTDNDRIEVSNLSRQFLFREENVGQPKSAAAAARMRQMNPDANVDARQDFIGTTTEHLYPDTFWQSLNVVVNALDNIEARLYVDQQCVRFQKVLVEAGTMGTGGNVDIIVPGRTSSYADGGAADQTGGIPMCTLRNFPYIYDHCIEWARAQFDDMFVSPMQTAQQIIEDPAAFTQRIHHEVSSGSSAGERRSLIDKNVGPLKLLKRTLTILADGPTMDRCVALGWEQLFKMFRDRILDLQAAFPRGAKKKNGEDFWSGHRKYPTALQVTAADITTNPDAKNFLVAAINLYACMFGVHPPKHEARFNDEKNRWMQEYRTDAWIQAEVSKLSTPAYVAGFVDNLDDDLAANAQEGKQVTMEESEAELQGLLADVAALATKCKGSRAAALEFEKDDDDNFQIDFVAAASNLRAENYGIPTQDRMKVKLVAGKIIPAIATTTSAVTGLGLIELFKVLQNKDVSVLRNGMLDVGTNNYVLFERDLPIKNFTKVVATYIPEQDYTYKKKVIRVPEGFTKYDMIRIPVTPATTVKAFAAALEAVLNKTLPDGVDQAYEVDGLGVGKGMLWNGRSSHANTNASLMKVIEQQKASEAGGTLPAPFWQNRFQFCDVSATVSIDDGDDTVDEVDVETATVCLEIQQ

[3] = target: AMP-activated protein kinase, AMPK (Homo sapiens) (UniProt P54646+O43741+P54619+Q9UGJ0+Q9Y478+Q13131+Q9UGI9); test: AMP-dependent Kinase enzyme assay. An in vitro enzyme assay that detects ADP turnover that is directly proportional to AMPK activity. This uses naive AMPK that is activated during the assay with MK-8722; assay type: functional; settings: 30 µM
[4] = target: Sialic acid-binding Ig-like lectin 9 (Homo sapiens) (UniProt Q9Y336); test: Hs-Siglec9 ALPHAscreen SOP 20170721; settings: 10 µM
Chain of Sialic acid-binding Ig-like lectin 9 (Homo sapiens) (Q9Y336 whole entry): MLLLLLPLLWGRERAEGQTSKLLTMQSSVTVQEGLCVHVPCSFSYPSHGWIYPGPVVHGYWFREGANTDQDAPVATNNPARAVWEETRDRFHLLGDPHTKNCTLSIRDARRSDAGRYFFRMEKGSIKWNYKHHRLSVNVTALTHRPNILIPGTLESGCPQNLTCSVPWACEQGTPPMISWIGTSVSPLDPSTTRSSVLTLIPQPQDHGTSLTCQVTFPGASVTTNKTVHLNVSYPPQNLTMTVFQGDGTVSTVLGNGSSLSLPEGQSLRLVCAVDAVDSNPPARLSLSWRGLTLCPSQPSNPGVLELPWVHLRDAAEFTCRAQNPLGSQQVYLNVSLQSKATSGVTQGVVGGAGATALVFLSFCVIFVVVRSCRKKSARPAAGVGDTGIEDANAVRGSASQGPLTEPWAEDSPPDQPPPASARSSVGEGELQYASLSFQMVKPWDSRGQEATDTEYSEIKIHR

[5] = tested on: Trypanosoma cruzi; test: Trypanosoma cruzi phosphomannomutase and mannose-1-phosphate guanylyltransferase assay; assay type: functional; settings: 10 µM
[6] = target: T2, Arginase-2, mitochondrial (Homo sapiens) (UniProt P78540); test: in vitro enzyme assay to detect the production of urea directly proportional to the activity of Arginase II; assay type: functional; settings: 33.3 µM; also: in the data most compounds retested in dose-response had high values
T2 sequence (whole entry): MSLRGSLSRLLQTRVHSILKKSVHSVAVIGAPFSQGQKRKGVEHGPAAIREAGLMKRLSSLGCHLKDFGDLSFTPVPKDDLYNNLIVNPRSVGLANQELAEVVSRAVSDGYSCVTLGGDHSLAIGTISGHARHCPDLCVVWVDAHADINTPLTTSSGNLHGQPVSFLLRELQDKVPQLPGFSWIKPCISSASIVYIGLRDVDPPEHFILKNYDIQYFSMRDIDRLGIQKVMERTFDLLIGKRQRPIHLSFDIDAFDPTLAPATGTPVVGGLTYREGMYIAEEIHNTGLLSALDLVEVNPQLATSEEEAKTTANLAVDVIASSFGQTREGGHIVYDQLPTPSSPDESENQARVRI

[7] = target: T3, Proteasome subunit beta (Trypanosoma cruzi) (UniProt O96673); test: Trypanosoma cruzi proteasome chymotrypsin-like activity (TcProtChymo) assay.; also: in the data most compounds retested in dose-response had high values; assay type: functional; settings: 9.37 µM
T3 sequence (whole entry): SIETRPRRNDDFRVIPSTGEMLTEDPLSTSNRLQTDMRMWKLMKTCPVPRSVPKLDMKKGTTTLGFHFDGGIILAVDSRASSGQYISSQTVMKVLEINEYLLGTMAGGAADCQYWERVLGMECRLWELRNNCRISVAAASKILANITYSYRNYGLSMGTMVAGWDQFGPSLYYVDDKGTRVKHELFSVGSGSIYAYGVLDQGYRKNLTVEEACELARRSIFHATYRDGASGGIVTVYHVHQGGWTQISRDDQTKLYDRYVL

[8] = organism: Homo sapiens; test: To identify inhibition of the IFN signalling (Jak-Stat) pathway via expression of an eGFP reporter gene under the control of an IFN-stimulated response element (ISRE) containing MxA promoter.; assay type: functional; settings: 30 µM
[9] = target: T4, Tyrosyl-tRNA synthetase, putative (Trypanosoma cruzi (strain CL Brener)) (UniProt Q4DSP6); test: Trypanosoma cruzi tyrosyl tRNA synthetase (TcYRS) _High Tyrosine SOP; assay type: functional; settings: 30 µM; also: in the data most compounds retested in dose-response had high values
T4 sequence (whole entry): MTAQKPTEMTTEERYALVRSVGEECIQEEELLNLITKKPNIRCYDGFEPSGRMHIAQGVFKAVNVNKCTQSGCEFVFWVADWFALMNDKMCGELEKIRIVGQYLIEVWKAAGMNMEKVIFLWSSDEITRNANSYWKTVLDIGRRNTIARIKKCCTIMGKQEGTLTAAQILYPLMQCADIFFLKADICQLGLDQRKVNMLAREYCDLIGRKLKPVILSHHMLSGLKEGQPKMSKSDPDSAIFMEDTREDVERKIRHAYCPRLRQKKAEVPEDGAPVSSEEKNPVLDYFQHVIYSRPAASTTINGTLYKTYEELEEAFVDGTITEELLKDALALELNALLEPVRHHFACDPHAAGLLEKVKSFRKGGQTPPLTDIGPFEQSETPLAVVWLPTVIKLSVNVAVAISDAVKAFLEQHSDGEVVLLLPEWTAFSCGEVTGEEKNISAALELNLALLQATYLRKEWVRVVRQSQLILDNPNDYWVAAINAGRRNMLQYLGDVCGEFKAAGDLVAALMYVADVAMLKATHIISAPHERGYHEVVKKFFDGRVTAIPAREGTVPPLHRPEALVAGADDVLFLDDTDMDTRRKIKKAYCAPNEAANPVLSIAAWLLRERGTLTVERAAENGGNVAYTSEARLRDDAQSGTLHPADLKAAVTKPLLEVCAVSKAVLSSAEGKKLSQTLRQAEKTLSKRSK

[10] = target: T4, Tyrosyl-tRNA synthetase, putative (Trypanosoma cruzi (strain CL Brener)); test: Trypanosoma cruzi tyrosyl tRNA synthetase (TcYRS) SOP; assay type: functional; settings: 30 µM
[11] = target: Chromo domain-containing protein 1 (Saccharomyces cerevisiae (strain ATCC 204508 / S288c) (Baker's yeast)) (UniProt P32657); test: ScCHD-1 Enzyme Inhibition Assay; assay type: functional; settings: 30 µM; also: in the data most compounds retested in dose-response had high values
Chain of Chromo domain-containing protein 1 (Saccharomyces cerevisiae (strain ATCC 204508 / S288c) (Baker's yeast)) (P32657 whole entry, the tested form may be a part): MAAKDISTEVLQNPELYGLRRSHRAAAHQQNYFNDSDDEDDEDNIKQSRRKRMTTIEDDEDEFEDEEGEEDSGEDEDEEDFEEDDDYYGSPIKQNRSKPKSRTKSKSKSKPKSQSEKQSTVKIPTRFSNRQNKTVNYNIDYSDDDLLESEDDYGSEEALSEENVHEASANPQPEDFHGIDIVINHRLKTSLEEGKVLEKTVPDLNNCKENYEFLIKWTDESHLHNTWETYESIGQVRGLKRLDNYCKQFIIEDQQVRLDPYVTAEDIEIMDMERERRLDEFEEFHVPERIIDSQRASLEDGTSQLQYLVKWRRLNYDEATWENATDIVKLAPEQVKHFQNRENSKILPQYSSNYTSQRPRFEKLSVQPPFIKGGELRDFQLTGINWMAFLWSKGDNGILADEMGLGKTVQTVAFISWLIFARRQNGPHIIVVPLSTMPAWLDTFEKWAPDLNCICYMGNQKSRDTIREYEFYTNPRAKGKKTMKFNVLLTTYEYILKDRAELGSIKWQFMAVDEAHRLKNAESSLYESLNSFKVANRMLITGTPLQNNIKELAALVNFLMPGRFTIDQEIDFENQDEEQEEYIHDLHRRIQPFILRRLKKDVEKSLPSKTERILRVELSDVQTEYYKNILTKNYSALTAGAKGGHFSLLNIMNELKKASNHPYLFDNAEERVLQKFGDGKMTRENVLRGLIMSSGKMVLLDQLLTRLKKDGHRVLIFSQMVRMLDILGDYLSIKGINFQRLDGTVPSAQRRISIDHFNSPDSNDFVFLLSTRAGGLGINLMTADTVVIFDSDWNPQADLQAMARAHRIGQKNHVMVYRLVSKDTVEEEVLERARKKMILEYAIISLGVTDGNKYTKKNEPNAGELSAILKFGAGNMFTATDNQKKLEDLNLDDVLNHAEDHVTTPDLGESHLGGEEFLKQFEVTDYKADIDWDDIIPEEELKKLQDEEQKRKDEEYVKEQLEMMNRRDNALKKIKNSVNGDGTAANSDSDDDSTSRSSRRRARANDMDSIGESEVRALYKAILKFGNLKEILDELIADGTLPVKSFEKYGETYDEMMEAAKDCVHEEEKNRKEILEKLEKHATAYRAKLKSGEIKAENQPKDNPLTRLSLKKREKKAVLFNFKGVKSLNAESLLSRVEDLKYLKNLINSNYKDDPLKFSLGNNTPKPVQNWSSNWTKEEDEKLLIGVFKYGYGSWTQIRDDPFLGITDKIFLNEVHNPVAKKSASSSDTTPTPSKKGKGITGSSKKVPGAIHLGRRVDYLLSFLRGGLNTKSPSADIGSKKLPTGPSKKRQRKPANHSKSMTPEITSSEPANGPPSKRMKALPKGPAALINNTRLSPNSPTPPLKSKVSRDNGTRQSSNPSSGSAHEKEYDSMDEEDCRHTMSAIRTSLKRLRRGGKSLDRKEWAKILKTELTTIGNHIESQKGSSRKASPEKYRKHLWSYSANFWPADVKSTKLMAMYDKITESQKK

Chain of Protein translocase subunit SecA (Escherichia coli (strain K12)) (P10408 whole entry): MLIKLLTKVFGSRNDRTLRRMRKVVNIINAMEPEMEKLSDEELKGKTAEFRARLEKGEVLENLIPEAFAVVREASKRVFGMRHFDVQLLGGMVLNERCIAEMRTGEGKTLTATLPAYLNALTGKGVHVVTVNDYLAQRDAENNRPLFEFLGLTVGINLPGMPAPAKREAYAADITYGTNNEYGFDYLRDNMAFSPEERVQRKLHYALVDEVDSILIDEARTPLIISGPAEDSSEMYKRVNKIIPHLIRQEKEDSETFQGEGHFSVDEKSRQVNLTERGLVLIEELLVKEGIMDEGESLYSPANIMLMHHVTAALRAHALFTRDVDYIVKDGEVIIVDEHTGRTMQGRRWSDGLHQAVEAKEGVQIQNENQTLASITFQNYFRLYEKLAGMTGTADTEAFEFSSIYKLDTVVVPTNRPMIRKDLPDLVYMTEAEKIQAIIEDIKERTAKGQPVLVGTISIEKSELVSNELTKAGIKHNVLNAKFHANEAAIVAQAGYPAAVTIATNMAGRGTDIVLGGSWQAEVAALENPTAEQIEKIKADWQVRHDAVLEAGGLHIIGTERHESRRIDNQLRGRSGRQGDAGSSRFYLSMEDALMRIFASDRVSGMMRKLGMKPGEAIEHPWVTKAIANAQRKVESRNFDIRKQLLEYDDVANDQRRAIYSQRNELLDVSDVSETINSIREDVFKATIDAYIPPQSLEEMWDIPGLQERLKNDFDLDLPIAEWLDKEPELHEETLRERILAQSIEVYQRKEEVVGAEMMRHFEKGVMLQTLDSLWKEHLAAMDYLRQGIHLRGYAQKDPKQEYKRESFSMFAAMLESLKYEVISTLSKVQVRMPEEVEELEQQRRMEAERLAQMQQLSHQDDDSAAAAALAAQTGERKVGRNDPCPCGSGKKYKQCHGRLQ

| Structure (SMILES) | Percent Effect [1] [%] | Percent Effect [2] [%] | Percent Effect [3] [%] | Percent Effect [4] [%] | Percent Effect [5] [%] | Percent Effect [6] [%] | Percent Effect [7] [%] | Percent Effect [8] [%] | Percent Effect [9] [%] | Percent Effect [10] [%] | Percent Effect [11] [%] |
| --- | --- | --- | --- | --- | --- | --- | --- | --- | --- | --- | --- |
| COC[C@@]12CCO[C@@H]1CCN(C(=O)COc1ccccc1OC)C2 | 0.312 | 8.22 | -2.94 | 5.31 | -4.76 | -2.4 | 17.2 | 3.04 | 5.21 | 11.1 | -3.51 |
| Cc1cc(C)n(-c2cncc(N3CCN(C(=O)C(C)(C)C)CC3)n2)n1 | -5.22 | 5.41 | 10.4 | -2.19 | -3.71 | -0.833 | 13.3 | 10.5 | 3.96 | 1.22 | -3.42 |
| CNC(=O)c1cccc(NC(=O)CN2CCN(S(C)(=O)=O)CC2)c1 | -3.07 | 18.9 | -6.24 | 18.5 | 5.57 | 4.22 | 13.8 | 8.76 | 5.38 | 16.1 | -3.08 |
| CC(O)CN1CCN(C(=O)c2cn(-c3ccccc3Cl)nn2)CC1 (stereo unspecified) | -1.74 | 10.8 | -3.04 | 16.5 | 2.44 | 5.71 | 4.21 | -2.08 | 3.23 | 13.6 | -4.02 |
| CC(c1ccc(Cl)cc1)N1CCN(CCS(C)(=O)=O)CC1 (stereo unspecified) | -3.62 | 5.41 | 0.609 | 6.25 | -0.579 | 3.81 | 14 | 10.3 | 3.7 | 14.6 | -5.14 |
| CC(C)n1c(=O)nc2n1C(=O)N(c1ccc(F)cc1)C2 | -3.14 | 13.2 | 0.365 | 6.05 | 0.682 | -2.37 | 13.9 | -9.89 | 4.25 | 7.79 | -5.52 |
| O=C(CCc1ccccc1F)NS(=O)(=O)c1ccc2c(c1)OCCCO2 | -6.43 | 11.4 | 2.28 | 1.9 | -0.923 | -4.95 | 9.09 | 6.8 | 2.08 | 12.7 | -20.4 |
| Cc1nnc(N2C[C@@H](OCCCn3cccn3)[C@H]3OCCC[C@H]32)s1 | -0.829 | 5.48 | -5.05 | 10.8 | 1.79 | -5.19 | 24.9 | -5.83 | 7.29 | 16.1 | -7.05 |
| CS(=O)(=O)N1CC[C@H]2C[C@@H](C(=O)N3CCOCC3)O[C@@H]2C1 | -3.64 | -8 | 8.84 | 4.61 | -1.54 | -53.2 | 2.73 | -12.5 | -2.08 | -7.5 | 1.18 |
| Cn1cc(C2COC3(CCN(C(=O)Cn4cccn4)CC3)C2)cn1 (stereo unspecified) | -2.57 | 13.5 | -8.57 | -2.55 | 2.25 | 2.23 | 24 | 3.24 | 4.32 | 17.9 | 2.16 |
| O=C(NCCCNCC1CNc2ccnn2C1)c1ccccc1 (stereo unspecified) | 0.663 | 2.7 | -9.29 | -3.11 | 0.193 | 4.29 | 16.6 | 9.18 | 5.82 | 14.6 | -3.29 |
| Cc1nc(N2CCOCC2)nc2c1CCN(C(=O)NC1CCCC1)CC2 | -0.181 | 6.67 | -1.67 | -6.84 | -11 | -6.16 | 19.2 | 0.0839 | -2.12 | 0 | -10.6 |
| Cc1ncsc1C(=O)NC1CCN(CCC(N)=O)CC1 | -5.32 | 15.6 | -3 | 11 | -2.62 | 0.356 | 4.56 | 4.69 | 4.85 | 9.76 | -1.54 |
| c1ccc(N2CCOC3(CCCN(c4nncs4)C3)C2)nc1 (stereo unspecified) | -3.17 | 7.79 | 3.64 | 2.14 | -1.28 | 3.23 | 14.4 | -6.63 | 3.17 | 8.97 | -7.1 |
| CCc1noc(CNc2ccc(C(=O)N3CCCC(C)C3)cc2C)n1 (stereo unspecified) | -4.09 | 0 | 2.37 | 9.47 | 1.69 | 3.2 | 3.88 | 9.39 | 4.85 | 2.44 | -8.29 |
| Cn1c(CC2CCS(=O)(=O)C2)nnc1SCCOc1ccccc1F (stereo unspecified) | -0.675 | 2.7 | 2.63 | 12.8 | 2.64 | 30.5 | 2.15 | -9.3 | -2.15 | 6.17 | -9.15 |
